An excerpt weighted towards active compounds, which were near 7.8% of everything screened.
HCMV antiviral – blocks human cytomegalovirus replication | actives 4.5% (n = 410,000) | HFF cells, HCMV-luciferase reporter, 72 h; active compounds read low | activity change, negative = inhibition, % at 57.5 µM; in the data active means activity change below about -60%; inconclusive means no clear call, values can overlap the other calls; inactive means above about -39%
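Compounds were evaluated in HFFs infected with an HCMV luciferase reporter virus (MOI 1 PFU/cell). Luciferase in lysates collected 72 h post infection served as the replication measure.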
Lassa entry inh – Lassa virus entry inhibition; Lassa virus pseudotype entry inhibition, cell reporter; Potency, µM (series often up to 37.9 µM), for the others: at the top dose activity change, negative = inhibition, most hits filed as inhibitors; actives 1.2% (n = 300,000); AID 540256; calls by dose curve; tested in HEK293 cells; further: potency means the concentration at half of the fitted maximal effect; nearly all actives have a fitted effect of over 50% in size
HCV inh – HCV inhibition; Potency, µM (titrated, usually from 41.8 µM), for the others: at the top dose activity change, negative = inhibition, usual class: inhibitors; AID 651820; Huh7.5.1 HCVcc-Cre infection, luciferase reporter, 44 h; actives 3.4% (n = 340,000); active means well fitted inhibition curve with a large enough effect; inconclusive means small, poorly fitted or top-dose-only effect, or another doubt; inactive means no such curve, though single readings can be large or run the other way; further: potency means the concentration at half of the fitted maximal effect
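A cell-based infection assay in which seeded cells (1,000 per well) receive test compound after 4 h, are inoculated with HCVcc-Cre at approximately 0.5 moi, and are incubated 44 h before luminescence detection.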
Vaccinia mCherry – vaccinia inhibition (mCherry reporter); actives 0.63% (n = 310,000); Potency, µM (highest dose often 36.5 µM), without a hit: at the top dose activity change, negative = inhibition, hits mostly inhibitors; Vaccinia virus mCherry reporter infection, fluorescence; calls by dose curve; tested in A549 cells; further: potency means the concentration at half of the fitted maximal effect; nearly all actives have a fitted effect of over 35% in size
MARV entry inh – blocks Marburg virus binding to or entry into cells. Marburg virus pseudotyped entry inhibition, cell reporter. Potency, µM (doses to about 37.8 µM), inactives show at the top dose activity change, negative = inhibition, actives largely listed as inhibitors. actives 1.8% (n = 300,000). AID 540276; calls by dose curve; tested in HEK293 cells; further: potency means the concentration at half of the fitted maximal effect
Vaccinia Venus – vaccinia inhibition (Venus reporter); Vaccinia virus Venus reporter expression, fluorescence; Potency, µM (series often up to 36.5 µM), inactives show top-dose activity change, negative = inhibition, usual class: inhibitors; actives 0.46% (n = 330,000); AID 720580; calls by dose curve; tested in A549 cells; further: potency means the concentration at half of the fitted maximal effect; nearly all actives have a fitted effect of over 30% in size
Numbers without * were called inactive; i = inactive; ? = inconclusive; · = not tested or not shown; ! = not confirmed by another sample; [ ] = remark or other dose. On the % scale 0 is the no-effect control and ±100 the full control effect.

SMILES | HCMV antiviral | Lassa entry inh | HCV inh | Vaccinia mCherry | MARV entry inh | Vaccinia Venus
CN(C(=O)CSc1nc2ccc(NC(=O)COc3ccccc3Cl)cc2s1)c1ccccc1 | -12 | 17%[46.1 µM] | · | -18% | -7%[46.1 µM] | ?
CCCCn1c(=O)c(C(=O)Nc2ccccn2)c(O)c2ccccc21 | -78* | · | -13% | · | · | ·
CC1=C(C(=O)Nc2cccnc2)C(c2ccncc2)n2nnnc2N1 (centres undefined) | -2 | -2% | 5% | · | 23% | ·
CN1CCC(N(C)C(=O)/C=C/c2cn(-c3ccccc3)nc2-c2cccs2)CC1 | -111* | ? | 7.9µM* | ? | ? | -24%
CCOC(=O)c1cc(C#N)c(C)nc1N(CC)CC | 10 | 5.6µM* | ? | i[7.34 µM] | -19%[46.1 µM] | -6%[7.34 µM]
CN1CCN(Cc2c(C(=O)N/N=C/c3cccc(Br)c3)nnn2-c2nonc2N)CC1 | -60* | · | 9% | · | · | ·
COc1ccc(C(=O)N/N=C/c2cc(Br)ccc2O)cc1OC | -97* | 2.5µM* | 11µM* | 18µM* | 8.9µM* | -19%
CC12CCC(=O)N1C(C(=O)Nc1cc(C(F)(F)F)ccc1N1CCCCC1)CS2 (centres undefined) | -5 | 6%[46.1 µM] | 3.5µM* | -11% | ? | ?
CCN(Cc1ccc(NC(C)=O)cc1)CC1CCCN(CCc2cccc(F)c2)C1 (centres undefined) | 4 | · | ? | · | · | ·
Cc1ccc2c(c1)c1c(c(=O)n(-c3ccccc3C)c(=O)n1Cc1ccccc1F)n2C | -28 | ? | · | -8% | · | -7%
CN(C)CC[C@H](c1ccc(Br)cc1)c1ccccn1 | · | · | · | · | 8.9µM*! | ·
Cc1nc(COc2ccc(C(=O)Nc3ccccc3N3CCOCC3)cc2)cs1 | 6 | 10%[46.1 µM] | 11µM* | -9% | -13%[46.1 µM] | -13%
COc1cc(Nc2nc3ccccc3n3nnnc23)cc(OC)c1OC | 11 | · | -15% | -5% | · | -14%
COc1ccc2c(c1)-c1c(ssc1=S)C(C)(C)N2C(=O)CSC1=NCCS1 | -80* | -3% | 10µM* | · | ? | ·
FC(F)(F)C(F)(F)C(F)(F)c1nc2ccccc2[nH]1 | · | · | · | 16% | · | 5%
Cc1ccc(C(=O)/C=C/c2cn(CC(O)CN3CCOCC3)c3ccccc23)cc1 (centres undefined) | -19 | -1% | ? | -15% | ? | -28%
O=C(/C=C/c1cn(-c2ccccc2)nc1-c1cccnc1)c1ccco1 | -99* | 10µM* | ? | -29% | ? | ?
COc1ccc(-n2nnnc2C(c2ccccc2)N2CCC(n3c(=O)[nH]c4ccccc43)CC2)cc1 (centres undefined) | -18 | · | · | -7% | · | -29%
COc1ccc(O[C@@H]2[C@H](O)CO[C@H]2/C=C/C#Cc2ccccc2)cc1 | · | · | · | · | 8%[14.2 µM] | ·
COC(=O)[C@]12CCCCC=C1N(Cc1ccc(Cl)cc1Cl)C(=O)[C@H](CC(=O)NCc1ccccc1)C2 | 6 | · | · | i | · | -1%
COC(=O)c1ccc(NC(=S)NCCc2cccc(C)c2)cc1 | -20 | 8% | 22µM* | · | -24% | ·
CN(C)CCCNc1nc2sc3c(c2c(=O)n1CCc1ccccc1)CCCCC3 | ? | ? | ? | -11% | 7.1µM* | -13%
Cn1c(CCNC(=O)C2CC23CCN(C(=O)C2=CCCC2)CC3)nc2ccccc21 (centres undefined) | · | · | · | -5% | · | 0%
O=C(CSc1cn(CCNC(=O)c2c(F)cccc2F)c2ccccc12)Nc1ccc2c(c1)OCCO2 | -9 | -2%[46.1 µM] | · | -8% | 8%[46.1 µM] | -9%
COc1ccc(NC(=O)Cc2ccsc2)cc1S(=O)(=O)N1CCCCC1 | -8 | ? | ? | i | -25% | -18%
SMILES | HCMV antiviral | Lassa entry inh | HCV inh | Vaccinia mCherry | MARV entry inh | Vaccinia Venus
COc1ccc(-c2coc3ncnc(N)c23)cc1 | · | 4% | · | · | · | ·
CC(C)(C)c1ccc(OCc2ccc(C(=O)N/N=C/c3ccc(O)c(O)c3)cc2)cc1 | 2 | ? | 5.6µM* | -22% | ? | -11%
COc1ccc(-n2nnnc2C(c2cccs2)N2CCC(n3c(=O)[nH]c4ccccc43)CC2)cc1 (centres undefined) | -33 | · | · | -24% | · | ?
Cc1nn(-c2ccc([N+](=O)[O-])cc2)c2c1C(c1ccc(OC(F)F)cc1)N1C(=N2)C(=O)Nc2ccccc21 (centres undefined) | -15 | ? | 2µM* | -17% | ? | -8%
Oc1cccc2cc(Nc3ccccc3)cnc12 | -101* | · | · | · | · | ·
N#C/C(=C(/O)COC(=O)CSc1ccc(Cl)cc1)c1nc2ccccc2[nH]1 | -81* | 9% | 0% | -9% | -13% | -20%
O=C(Nc1ccc([N+](=O)[O-])cc1Cl)c1cc(Br)ccc1O | · | · | · | 3.5µM* | · | 0.79µM*
O=[N+]([O-])c1ccc(C[n+]2c(-c3ccccc3)cc(-c3ccccc3)cc2-c2ccccc2)cc1 | -63* | · | 10µM* | i | · | -5%
COc1ccc(OC)c(NC(=O)c2cn3c4c(ccc(Cl)c4c2=O)OC(C)C3)c1 (centres undefined) | -1 | 2%[46.1 µM] | · | 21% | · | 21%
O=C(NCCc1ccc(Cl)cc1)c1ccc(CS(=O)(=O)c2ccc(Cl)cc2)o1 | -20 | -32%[46.1 µM] | · | -18% | · | -14%
COc1cc(/C=N/N2C(=O)CSC2=S)cc(Br)c1O | -9 | 16µM* | -8% | 318% | -11% | i
COc1ccc(-n2nnnc2C(c2cccc(OC)c2OC)N2CCC(n3c(=O)[nH]c4ccccc43)CC2)cc1 (centres undefined) | -35 | · | · | 3% | · | -13%
CC1Cc2ccccc2C[N+]1(C)CC(=O)c1ccc(I)cc1 (centres undefined) | · | · | · | 46% | · | 10%
CCCNS(=O)(=O)c1cc(-c2nn3c(C)nnc3c3ccccc23)ccc1C | -19 | ? | · | 2% | ? | -8%
CCN(CC)CCCN(c1ccccc1)C1Cc2ccccc2C1 | -12 | ? | · | · | 6.5µM* | ·
Cc1ccc(C(c2sc3nc(-c4ccco4)nn3c2O)N2CCN(Cc3ccccc3)CC2)cc1 (centres undefined) | 27 | -9%[46.1 µM] | · | -14% | · | -12%
CC1CCN(S(=O)(=O)c2ccc3c(ccn3CC(=O)NCc3ccc(N(C)C)cc3)c2)CC1 | 22 | 12%[46.1 µM] | · | -13% | · | -10%
CCC1CN(C(=O)N2CCC(C(=O)NCCCc3ccccc3)CC2)c2ccccc2O1 (centres undefined) | 21 | -27%[46.1 µM] | · | -6% | · | -12%

Compound activity: PubChem BioAssay, National Center for Advancing Translational Sciences (NCATS)
